Several values for one entry are separate records, joined by “and”; a condition that tells them apart may be missing. Identical values can stand only once. Records with an inconclusive call do not appear. Some compounds were tested as several samples or in several runs, with calls that do not always agree. Activity calls are given as the source filed them. The calls were made as follows: active = hit-call score of the fitted dose curve at least 0.9, where 1 is the maximum; inconclusive = response in the unintended direction; inactive = score below 0.9.
Biological target: Peroxisome proliferator-activated receptor gamma (Homo sapiens) (UniProt P37231)
Sequence (P37231 whole entry, looked up): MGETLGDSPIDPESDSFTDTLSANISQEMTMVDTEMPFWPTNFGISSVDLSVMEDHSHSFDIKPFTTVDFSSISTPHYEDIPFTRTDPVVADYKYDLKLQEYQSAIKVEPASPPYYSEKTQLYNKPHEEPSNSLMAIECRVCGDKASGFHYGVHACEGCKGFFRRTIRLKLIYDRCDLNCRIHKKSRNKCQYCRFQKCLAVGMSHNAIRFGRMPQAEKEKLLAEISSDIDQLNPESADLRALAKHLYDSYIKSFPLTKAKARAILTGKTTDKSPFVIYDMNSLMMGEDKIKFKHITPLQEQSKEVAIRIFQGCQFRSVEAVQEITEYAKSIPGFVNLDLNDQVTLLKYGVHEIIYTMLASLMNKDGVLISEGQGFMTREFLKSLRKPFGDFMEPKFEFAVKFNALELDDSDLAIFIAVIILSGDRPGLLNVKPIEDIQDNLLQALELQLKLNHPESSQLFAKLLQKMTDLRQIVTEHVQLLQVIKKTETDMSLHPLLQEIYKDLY
Assay: ATG_PPARg_TRANS: Attagene TRANS-FACTORIAL HepG2 Assay for human Peroxisome Proliferator-activated Receptor-gamma (PPARg) (AID 2283007)
Procedure: ATG_TRANS is a cell-based, multiplexed-readout assay that uses HepG2, a human liver cell line, with measurements taken at 24 hours after chemical dosing in a 24-well plate.ATG_PPARg_TRANS is one of 30 assay component(s) measured or calculated from the ATG_TRANS assay. It is designed to make measurements of mRNA induction, a form of inducible reporter, as detected with fluorescence intensity signals by Reverse transcription polymerase chain reaction (RT-PCR) and Capillary electrophoresis technology.Data from the assay component ATG_PPARg_TRANS was analyzed into 1 assay endpoint. This assay endpoint, ATG_PPARg_TRANS, was analyzed in the positive analysis fitting direction relative to DMSO as the negative control and baseline of activity. Using a type of inducible reporter, measures of mRNA for gain-of-signal activity can be used to understand the reporter gene at the transcription factor-level as they relate to the gene PPARG. Furthermore, this assay endpoint can be referred to as a primary readout, because this assay has produced multiple assay endpoints where this one serves a reporter gene function. To generalize the intended target to other relatable targets, this assay endpoint is annotated to the nuclear receptor intended target family, where the subfamily is non-steroidal.
Human liver HepG2 cells are transiently transfected with multiple reporter transcription units (MRTUs) in 6-well plates using FuGene 6 reagent (Roche; 3 ml FuGene/1 mg DNA). The MRTU constructs are regulated by a cis-regulating element (promoter). […] A major difference between the CIS and TRANS system is that in CIS activities of endogenous TFs are measured, whereas the TRANS assay evaluates changes in activities of exogenous, chimeric NR-Gal4 proteins. […] At the end of 24 hour incubation, total RNA was isolated using TriZol reagent (Invitrogen). The isolated RNA is then reverse-transcribed using oligo(dT) primer and Mo-MLV reverse transcriptase (Invitrogen) with DNAse I (Ambion) treatment for 30 min. The one-tenth of the produced cDNA was amplified by PCR using Taq DNA polymerase (Invitrogen) and two reporter sequence-specific primers. The PCR products were fluorescently labeled by primer extension with 6-arboxyfluorescein (6-FAM) 5'-labeled reporter sequence-specific primer (2 min at 95 C, 20 s at 68 C and 10 min at 72 C) and these products were digested with 5U of HpaI (New England Biolabs) for 2h at 37 C. The fragments were purified using Qiaquick PCR columns (Qiagen), analyzed on an ABI 3130xL genetic analyzer (Applied Biosystems) with peak positions identified by using a set of X-rhodamine (ROX)-labeled MapMarker1000 molecular weight standards (BioVentures). The raw capillary electrophoresis data was processed using Attagraph software (Attagene).

Compound | AC50 | outcome
CC1=C(/C=C/C(C)=C/C=C/C(C)=C/C(=O)O)C(C)(C)CCC1 | 29.6 µM (active) and 10.1 µM (active) | 
Cc1ccc(S(=O)(=O)O)c(C)c1 |  | inactive
c1ccc2c(c1)ccc1ccccc12 |  | inactive
CN1CCC[C@H]1c1cccnc1 |  | inactive
CCCCCCCCCCCCN1CCCC1=O |  | inactive
CCC(=C(c1ccc(O)cc1)c1ccc(OCCN(C)C)cc1)c1ccccc1 | 10.9 µM (active) and 9.84 µM (active) and 11.1 µM (active) | inactive
CCCCCCCC(=O)O |  | inactive
CC(=O)CC(C)(C)O |  | inactive
CCCOC(=O)c1ccc(O)cc1 | 45.6 µM (active) | 
NC(=O)N1C(=O)C(C(=O)c2cc(Cl)cs2)c2cc(F)c(Cl)cc21 (stereo not given) | 2.71 µM (active) | 
Oc1cccc(O)c1 |  | inactive
O=C(O)Cc1cc(I)c(Oc2cc(I)c(O)c(I)c2)c(I)c1 | 481 nM (active) and 460 nM (active) | 
Cc1cc(CCN2CCN(c3nsc4ccccc34)CC2)cc2c1NC(=O)CC2(C)C | 3.26 µM (active) | 
OCCC(F)(F)C(F)(F)C(F)(F)C(F)(F)C(F)(F)C(F)(F)F |  | inactive
CC(O)CO (stereo not given) |  | inactive
CCCCCCCCCCCCCCCS(=O)(=O)Oc1ccccc1 |  | inactive
CN1CCN(c2ccccc2/C=C2\SCCN(c3ccc(Cl)c(Cl)c3)C2=O)CC1 | 0.865 µM (active) | 
CCN(CC)CCNc1ccc(CNC=O)c2sc3ccc(OC)cc3c(=O)c12 | 0.718 µM (active) | 
CN(C)C=O |  | inactive

Compound | AC50 | outcome
NCC(F)(F)C(F)(F)C(F)(F)C(F)(F)C(F)(F)C(F)(F)C(F)(F)F |  | inactive
CCC(C)(C)C1CCC(O)CC1 (stereo not given) |  | inactive
COCC(C)OCC(C)O (stereo not given) |  | inactive
CCOC(=O)CC(O)(CC(=O)OCC)C(=O)OCC |  | inactive
O=C1OC2(c3ccccc31)c1cc(Br)c(O)c(Br)c1Oc1c2cc(Br)c(O)c1Br | 51.8 µM (active) | inactive
C#C[C@]1(O)CC[C@H]2[C@@H]3CCC4=CC(=O)CC[C@@H]4[C@H]3CC[C@@]21C |  | inactive
C=C(C)C(=O)OCCC(F)(F)C(F)(F)C(F)(F)C(F)(F)C(F)(F)C(F)(F)F |  | inactive
Nc1cccc2c(N)cccc12 |  | inactive
O=C(/C=C/c1ccc(O)cc1)CC(=O)/C=C/c1ccc(O)cc1 | 3.49 µM (active) | 
CCCCC(CC)COC(=O)CCCCC(=O)OCc1ccccc1 (stereo not given) |  | inactive
ClC1=C(Cl)C(Cl)(Cl)C(Cl)=C1Cl |  | inactive
CC(C)(C)CC(C)(C)c1ccc(O)c(-n2nc3ccccc3n2)c1 |  | inactive
CCCCOCCO |  | inactive
O=c1c(-c2ccc(O)cc2)coc2cc(O)ccc12 | 27.3 µM (active) and 20.3 µM (active) and 65.3 µM (active) | 
CCCCCCCCCCCCc1ccccc1S(=O)(=O)O |  | inactive
COc1cc(CCC(=O)CC(=O)CCc2ccc(O)c(OC)c2)ccc1O | 4.39 µM (active) | 
CCc1nn(C2CCCCC2)c2cc(C3(C#N)CCC(C(=O)O)CC3)ccc12 (stereo not given) | 1.44 µM (active) | 
CCCCC[C@H](O)CC(=O)CCc1ccc(O)c(OC)c1 | 27.8 µM (active) | 
CC(C)(C)c1cc(C(C)(C)C)c(O)c(C(C)(C)C)c1 |  | inactive

Reference: PubChem BioAssay (EPA / NIEHS)
